The text below walks through data of PubChem BioAssay (EPA / NIEHS).

A word on the AC50: it is the midpoint of the concentration-response curve, whichever way the signal moves.

Results filed as inconclusive are left out. A structure can be active in one record and inactive in another. Activity calls are given as the source filed them. The calls were made as follows, unless noted: active = hit-call score of the fitted dose curve at least 0.9, where 1 is the maximum; inactive = score below 0.9.

Experiment [1] can be described thus: ATG_TCF_b_cat_CIS: Attagene CIS-FACTORIAL HepG2 Assay for human T-Cell-Factor with beta-catenin (TCF/b-cat) (AID 2282965). To be noted: HepG2 TCF/beta-catenin cis-reporter transcription, actives raise or lower the signal. Summed up: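 HepG2 cells transiently transfected with cis-promoter-driven multiplexed reporter units; reporter mRNA measured 24 h after dosing by RT-PCR, FAM labelling, HpaI digestion and capillary electrophoresis. Bidirectional fitting relative to DMSO baseline.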

A short description of experiment [2]: ATG_TGFb_CIS: Attagene CIS-FACTORIAL HepG2 Assay for human Transforming Growth Factor (TGF) (AID 2282967). To be noted: HepG2 Attagene CIS TGFb reporter, mRNA transcription; actives raise or lower the signal. A digest of the protocol: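 After a 24-hour incubation with compound, transfected HepG2 cells were lysed for RNA; reporter cDNA was amplified, fluorescently end-labeled and separated by CE. DMSO served as baseline for bidirectional fits.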

A short description of experiment [3]: ATG_GAL4_TRANS: Attagene TRANS-FACTORIAL HepG2 Assay for GAL4 (Internal Marker) (AID 2282976; active = hit-call score of the fitted dose curve at least 0.9, where 1 is the maximum). The settings on record: HepG2 Attagene TRANS GAL4 internal marker reporter. Summed up: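 Background-control readout: GAL4-UAS reporter transcript in transiently transfected HepG2 cells after 24 h compound exposure. Measured by RT-PCR, 6-FAM primer extension, HpaI digest and capillary electrophoresis; gain-of-signal fit versus DMSO.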

Experiment [4] addresses Estrogen-related receptor gamma (Homo sapiens) (UniProt P62508). In words: ATG_ERRg_TRANS: Attagene TRANS-FACTORIAL HepG2 Assay for human Estrogen-Related Receptor gamma (ERRg) (AID 2282977; active = hit-call score of the fitted dose curve at least 0.9, where 1 is the maximum;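 also: hits increase reporter signal over DMSO so potencies reflect activators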). To be noted: HepG2 Attagene TRANS reporter, ERRg transactivation. A digest of the protocol:
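HepG2 cells transiently transfected with multiplexed GAL4-UAS reporter units and chimeric NR-Gal4 constructs were exposed to test chemicals for 24 h. Reporter mRNA was measured by RT-PCR, 6-FAM primer extension, HpaI digestion and capillary electrophoresis; gain-of-signal versus DMSO.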

Experiment [5] can be described thus: ATG_TAL_CIS: Attagene CIS-FACTORIAL HepG2 Assay for human TAL Basal Promoter (AID 2282966).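 Also: background control endpoint measuring basal TAL promoter reporter mRNA not a specific factor.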 To be noted: HepG2 Attagene cis-factorial TAL promoter reporter; actives raise or lower the signal. A digest of the protocol:
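HepG2 cells transiently transfected with multiplexed cis-promoter reporter units, dosed 24 h. Reporter mRNA quantified by RT-PCR, 6-FAM labelling, HpaI digestion and capillary electrophoresis; TAL basal promoter serves as background control, fitted bidirectionally versus DMSO.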

Experiment [6] can be described thus: ATG_VDRE_CIS: Attagene CIS-FACTORIAL HepG2 Assay for human Vitamin D Receptor Element (VDRE) (AID 2282968). To be noted: HepG2 VDRE cis-reporter transcription, actives raise or lower the signal. A digest of the protocol: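 Cell-based multiplexed reporter format in human liver HepG2 cells, 24 h post-dose. Fluorescence from capillary electrophoresis of reporter cDNA gives the signal, with DMSO as negative control and baseline.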

Experiment [7] addresses Nuclear receptor subfamily 1 group I member 3 (Homo sapiens) (UniProt Q14994). Briefly: ATG_CAR_TRANS: Attagene TRANS-FACTORIAL HepG2 Assay for human Constitutive Androstane Receptor (CAR) (AID 2282969; active = hit-call score of the fitted dose curve at least 0.9, where 1 is the maximum;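 also: activators raise reporter mRNA above DMSO so AC50 marks induction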). To be noted: HepG2 Attagene TRANS-FACTORIAL CAR reporter. Summed up: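 HepG2 cells transiently transfected with GAL4-UAS reporter units; TRANS format reads activity of exogenous chimeric NR-Gal4 protein. After 24 h dosing, reporter mRNA quantified by RT-PCR, 6-FAM labelling and capillary electrophoresis; gain of signal fitted against DMSO.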

For experiment [8], the target named is X-box-binding protein 1 (Homo sapiens) (UniProt P17861). In words: ATG_Xbp1_CIS: Attagene CIS-FACTORIAL HepG2 Assay for human X-box Binding Protein 1 (XBP1) (AID 2282972). To be noted: HepG2 XBP1 cis-element reporter, Attagene multiplex; actives raise or lower the signal. A digest of the protocol:
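After a 24-hour chemical exposure of HepG2 cells carrying cis-regulated reporters, reporter mRNA levels are assessed. Quantification uses RT-PCR, 6-FAM labelling and capillary electrophoresis. Gain- or loss-of-signal is fitted against DMSO.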

Experiment [9] concerns the target Estrogen receptor (Homo sapiens) (UniProt P03372). Briefly: ATG_ERa_TRANS: Attagene TRANS-FACTORIAL HepG2 Assay for human Estrogen Receptor alpha (ERa) (AID 2282970; active = hit-call score of the fitted dose curve at least 0.9, where 1 is the maximum). The settings on record: HepG2 Attagene TRANS ERa GAL4 reporter, mRNA. A digest of the protocol: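 HepG2 cells transiently transfected with multiplexed GAL4-UAS reporter units read out chimeric NR-Gal4 activity. After 24 h compound exposure, reporter mRNA was quantified by RT-PCR, 6-FAM labeling, HpaI digestion and capillary electrophoresis, relative to DMSO.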

A short description of experiment [10]: ATG_M_19_TRANS: Attagene TRANS-FACTORIAL HepG2 Assay for M19 Transcription Factor (Internal Marker) (AID 2282974; active = hit-call score of the fitted dose curve at least 0.9, where 1 is the maximum). The settings on record: HepG2 Attagene TRANS-FACTORIAL M19 internal marker reporter. A digest of the protocol:
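Background-control readout: after 24 h chemical exposure of transfected HepG2 carrying GAL4-driven reporter units, RNA was reverse-transcribed, amplified, fluorescently labeled and sized by capillary electrophoresis; gain-of-signal fit against DMSO.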

Nuclear receptor subfamily 1 group I member 3 (Homo sapiens), sequence (Q14994 whole entry, looked up, the tested form may be a part): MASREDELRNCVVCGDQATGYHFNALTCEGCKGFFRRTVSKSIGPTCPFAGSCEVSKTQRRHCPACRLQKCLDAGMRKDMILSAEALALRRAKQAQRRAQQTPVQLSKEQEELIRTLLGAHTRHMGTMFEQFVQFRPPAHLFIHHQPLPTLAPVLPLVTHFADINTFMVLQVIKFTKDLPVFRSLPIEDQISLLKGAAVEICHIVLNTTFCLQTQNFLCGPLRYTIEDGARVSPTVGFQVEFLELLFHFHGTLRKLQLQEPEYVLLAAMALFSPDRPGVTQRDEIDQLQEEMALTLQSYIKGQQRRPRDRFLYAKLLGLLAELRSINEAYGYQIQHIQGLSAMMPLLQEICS
Estrogen-related receptor gamma (Homo sapiens), sequence (P62508 whole entry, looked up, the tested form may be a part): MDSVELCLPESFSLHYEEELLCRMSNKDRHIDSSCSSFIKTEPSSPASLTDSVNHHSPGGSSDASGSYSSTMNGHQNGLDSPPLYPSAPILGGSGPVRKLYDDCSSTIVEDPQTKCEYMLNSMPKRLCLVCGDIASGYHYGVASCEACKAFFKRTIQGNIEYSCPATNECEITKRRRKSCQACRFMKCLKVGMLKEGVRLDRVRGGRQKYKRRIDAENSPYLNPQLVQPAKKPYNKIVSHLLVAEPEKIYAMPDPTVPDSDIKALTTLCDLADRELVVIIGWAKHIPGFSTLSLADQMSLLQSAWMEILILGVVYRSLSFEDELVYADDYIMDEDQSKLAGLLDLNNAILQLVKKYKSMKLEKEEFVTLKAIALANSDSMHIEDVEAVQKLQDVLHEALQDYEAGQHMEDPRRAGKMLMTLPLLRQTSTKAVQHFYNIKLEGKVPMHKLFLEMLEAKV
Estrogen receptor (Homo sapiens), sequence (P03372 whole entry, looked up, the tested form may be a part): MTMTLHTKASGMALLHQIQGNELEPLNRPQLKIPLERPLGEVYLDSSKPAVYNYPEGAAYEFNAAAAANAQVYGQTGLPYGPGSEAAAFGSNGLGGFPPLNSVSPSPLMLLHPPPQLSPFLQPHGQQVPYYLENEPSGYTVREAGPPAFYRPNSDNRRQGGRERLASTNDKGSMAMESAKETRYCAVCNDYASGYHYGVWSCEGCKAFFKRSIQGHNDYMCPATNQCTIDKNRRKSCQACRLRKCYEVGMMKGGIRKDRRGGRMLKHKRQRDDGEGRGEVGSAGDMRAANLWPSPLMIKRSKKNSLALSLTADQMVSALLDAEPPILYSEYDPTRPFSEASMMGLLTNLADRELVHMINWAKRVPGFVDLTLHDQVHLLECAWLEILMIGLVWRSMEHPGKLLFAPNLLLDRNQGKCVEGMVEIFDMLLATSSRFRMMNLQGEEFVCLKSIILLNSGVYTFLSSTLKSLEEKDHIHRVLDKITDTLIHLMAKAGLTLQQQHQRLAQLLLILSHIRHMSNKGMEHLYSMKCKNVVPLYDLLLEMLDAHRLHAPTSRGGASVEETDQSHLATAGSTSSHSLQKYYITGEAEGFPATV
X-box-binding protein 1 (Homo sapiens), sequence (P17861 whole entry, looked up): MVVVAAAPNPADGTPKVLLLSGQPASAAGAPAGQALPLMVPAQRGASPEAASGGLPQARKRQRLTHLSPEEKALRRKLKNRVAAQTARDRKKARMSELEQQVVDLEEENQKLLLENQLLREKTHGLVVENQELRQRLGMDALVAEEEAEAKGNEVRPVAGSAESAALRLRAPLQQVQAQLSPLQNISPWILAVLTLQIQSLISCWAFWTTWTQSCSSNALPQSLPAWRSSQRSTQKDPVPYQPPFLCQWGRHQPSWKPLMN

Turning to `O=C(O)c1ccccc1C(c1ccc(O)cc1)c1ccc(O)cc1`, the AC50 in experiment [1] was 166 µM (active). For the same compound, the call in [1], in [2], in experiment [3] and in experiment [4] was inactive.
As to `O=C(OCCOCCOC(=O)c1ccccc1)c1ccccc1`, the result in experiment [1], in [5], in experiment [2] and in experiment [6] was inactive.
Take `CCC(C)(C)C1CCC(O)CC1` (stereo not given): in experiment [1], the AC50 is 100 µM (active). For the same compound, the outcome in [1], in experiment [5], in [2], in [6], in [7] and in experiment [8] was inactive. The result in experiment [3] was inactive.
As to `CC(C)CCCCCCOC(=O)CCCCC(=O)OCCCCCCC(C)C`, the result in experiment [1], in experiment [5], in experiment [2], in [6], in experiment [8] and in [3] was inactive.
On to `COc1ccc([N+](=O)[O-])cc1N`, for which the result in [1], in experiment [2], in experiment [6], in experiment [9], in experiment [8] and in experiment [3] was inactive.
On to `CN(C)C=O`, for which the compound was called inactive in experiment [1], in experiment [5], in experiment [2], in experiment [9], in [3] and in experiment [4].
As to `CC(C)(C)c1cccc(C(C)(C)C)c1O`, the values for the AC50 in [1], in experiment [9] and in [8] were 173 µM (active), 61.4 µM (active) and 144 µM (active), respectively. Besides, the compound was classed as inactive in experiment [2], in [7] and in experiment [3].
As to `CCCCCCC(=O)O`, the result in experiment [1], in [2], in experiment [6], in experiment [7], in experiment [9] and in [3] was inactive. Besides, in [4], the compound was called inactive.
For the compound `CCCCCCCCOC(=O)CCCCCCCCC(=O)OCCCCCCCC`, the outcome in experiment [1], in experiment [2], in experiment [6], in experiment [7], in [9] and in [10] was inactive. Moreover, the compound was called inactive in experiment [3] and in [4].
For the compound `CC(=O)CC(C)(C)O`, the result in [1], in experiment [2], in experiment [6], in experiment [3] and in experiment [4] was inactive. Also, in experiment [9], the AC50 is 26.5 µM (active).
On to `COCC(C)O` (stereo not given), for which the call in experiment [1], in experiment [2], in [6], in experiment [9], in experiment [8] and in experiment [4] was inactive.
Consider `CC(O)CO` (stereo not given), for which the outcome in experiment [1], in experiment [2], in experiment [6], in experiment [9], in experiment [3] and in experiment [4] was inactive.
As to `CC(=O)NC1(c2cccc(F)c2)CCN(CC[C@@]2(c3ccc(Cl)c(Cl)c3)CN(c3ccccc3)C(=O)CO2)CC1`, the figures for the AC50 in experiment [1], in experiment [6] and in [8] were 8.64 µM (active), 39.8 µM (active) and 25.7 µM (active), respectively. For the same compound, the call in experiment [2], in experiment [10] and in experiment [3] was inactive.
As for `O=C1OC2(c3ccccc31)c1cc(Br)c(O)c(Br)c1Oc1c2cc(Br)c(O)c1Br`, the outcome in experiment [1], in experiment [2], in [6], in experiment [7], in [9] and in [8] was inactive. Besides, the outcome in [3] was inactive. Also, the AC50 in experiment [6] was 56.4 µM (active); in [8] it was 66.7 µM (active).
Take `CC[C@H](C)[C@@H](C(=O)O)n1sc2ccccc2c1=O`: the result in [1], in experiment [2], in experiment [6], in [7], in experiment [9] and in experiment [10] was inactive.
With `CCCCC(CC)COC(=O)CCCCC(=O)OCC(CC)CCCC` (stereo not given), the compound was classed as inactive in [1], in experiment [2], in experiment [6], in experiment [9] and in experiment [8].
Regarding `C#C[C@]1(O)CC[C@H]2[C@@H]3CCC4=CC(=O)CC[C@@H]4[C@H]3CC[C@@]21C`, the outcome in experiment [1], in [2], in [7] and in experiment [8] was inactive.
Turning to `NC(=O)N1C(=O)C(C(=O)c2cc(Cl)cs2)c2cc(F)c(Cl)cc21` (stereo not given), the compound was classed as inactive in experiment [1], in [2], in experiment [9] and in [4]. Also, the half-maximal activity concentration (AC50) in [6] was 9.88 µM (active).
For the compound `N#C[C@@H]1CC(F)(F)CN1C(=O)CNC1CC2CCC(C1)N2c1ncccn1` (stereo not given in full), the outcome in experiment [1], in [2], in experiment [9], in [8], in experiment [3] and in [4] was inactive.
